Several values for one entry are separate records, joined by “and”; a condition that tells them apart may be missing. Identical values can stand only once. Inconclusive results are not listed. Activity calls are given as the source filed them. Unless noted, calls come from the whole dose curve; as a rule, active = well fitted curve in the direction sought with a large enough effect; inconclusive = small, poorly fitted or top-dose-only effect, or another doubt; inactive = no such curve, though single readings can be large; an effect the other way counts as inactive or inconclusive.
How the values were obtained:
[1] = AP1 Signaling Pathway (AID 357; active = well fitted curve in either direction with a large enough effect, not every such curve was filed as active;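 note: ME-180 reporter cells stimulated with EGF at its EC50 level; % is set by controls: 0 for no effect and ±100 for the full control effect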); conditions: ME-180 AP-1-bla reporter, EGF-induced, beta-lactamase ratio, 5 h
Outline: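 In this screen, ME-180 cells in Opti-MEM with 0.5% dialyzed FBS received EC50 EGF and compound titrations for 5 h. AP-1 reporter beta-lactamase was detected via CCF4 ratio, giving AC50 for positive and negative modulators.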

[2] = biological target: Cytochrome P450 1A2 (Homo sapiens) (UniProt P05177); assay: p450-cyp1a2 (AID 410; calls by dose curve; note: potency is the fitted concentration of half-maximal effect;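 for activity change, negative = inhibition: -100% = full effect of reference inhibitor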); conditions: recombinant CYP1A2, luciferin-ME demethylation, luminescence; series mostly up to 57 µM
Outline: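 20nM CYP1A2 with 100uM Luciferin-ME (at Km) in 100mM KPO4; compound preincubated 10 min, NADPH regeneration added, 60 min at room temperature. Luciferin quantified by luminescence after detection reagent; normalized to 57 uM furafylline.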

[3] = NFAT Signaling Pathway (AID 444; active = well fitted curve in either direction with a large enough effect, not every such curve was filed as active;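 note: carbachol stimulus at about its EC50 of 1 µM final; % is set by controls: 0 for no effect and ±100 for the full control effect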); conditions: Jurkat NFAT-bla M1, carbachol, beta-lactamase ratio, 5 h
Outline: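 Jurkat cells with NFAT-driven β-lactamase reporter and co-expressed M1 receptor, stimulated with carbachol (final 1 uM, ~EC50), compound titration, 5 h at 37 °C. CCF4 loaded 1 h at RT; 460/530 nm ratio gave %activity and AC50.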

[4] = Stat Signaling Pathway (AID 446; active = well fitted curve in either direction with a large enough effect, not every such curve was filed as active;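 note: ME-180 cervical cancer cells given 40 pM IL-6 alongside compound; SIE-controlled beta-lactamase reporter measured as 460/530 nm FRET emission ratio; % is set by controls: 0 for no effect and ±100 for the full control effect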); conditions: ME-180 SIE beta-lactamase reporter, IL-6 stimulated, 5 h
Outline: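 Screening format detects activators and inhibitors alike: ME-180 SIE-bla cells stimulated at 40 pM IL-6 for 5 hrs with compound, then dual-emission beta-lactamase read at 405 nm excitation.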

[5] = biological target: Mitogen-activated protein kinase 10 (Mus musculus) (UniProt Q61831); assay: JNK3 AlphaScreen Assay (AID 530; active = well fitted curve in either direction with a large enough effect, not every such curve was filed as active;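 note: kinase came from lysate of stimulated human HepG2 cells; signal reports phosphorylation of biotinylated GST-cJun 1-79 at Ser73 with 10 µM ATP; % is set by controls: 0 for no effect and ±100 for the full control effect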); conditions: JNK3 lysate, c-Jun phosphorylation; series mostly up to 57.1 µM
Outline: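 Pre-activated (IL-1β/TNFα) JNK3 in HepG2 lysates phosphorylates biotin-GST-cJun(1-79), 10 uM ATP; anti-phospho-cJun(Ser73) AlphaScreen read at room temperature, pH 7.6 Tris buffer. Compounds pre-incubated 15 min as titrations.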

[6] = biological target: 3',5'-cyclic-AMP phosphodiesterase 4B (Homo sapiens) (UniProt Q07343); assay: qHTS Assay for Inhibitors of PDE-IV (AID 607; active = well fitted activation curve with a large enough effect in the main read-out, with a control signal flat, not every such curve was filed as active; note: % of control where 0% means no effect); conditions: HEK293 ACTOne CNG channel cells, membrane potential fluorescence; series mostly up to 22.9 µM
Outline: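 The readout is membrane depolarisation from a cAMP-sensing CNG channel, detected with a potential dye at ex 535/em 590. Cells were HEK293-derived (endogenous PDE-IV) at 1000 cells/well, titrated up to 22.9 uM final.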

[7] = qHTS Assay for Lipid Storage Modulators (AID 1519; calls by dose curve); conditions: Drosophila S3 cells, BODIPY lipid droplet/cell ratio, laser cytometry, cells loaded with oleic acid; for activity change, negative = inhibition: at 25.7 µM (top of the series)
Outline: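 Cells seeded at 5,000 per well were treated with compounds over a concentration series and loaded with oleic acid (400 uM, as added). Lipid droplet fluorescence (488 nm excitation, 500-530 nm channel) was read by laser-scanning cytometry and normalized to 20 uM Triacsin C.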

[8] = biological target: ATP-dependent 6-phosphofructokinase (Trypanosoma brucei brucei) (UniProt O15648); assay: qHTS Assay to Find Inhibitors of T. brucei phosphofructokinase: hit validation (AID 492961); conditions: T. brucei PFK, ADP-Glo luminescence; series mostly up to 24.3 µM
Outline: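 Inhibition of parasite PFK is measured as reduced ADP formation, quantified via luciferase after ATP depletion. Assay used 0.1 mM ATP, 0.5 mM F6P, 1.25 nM enzyme, 45 min incubation.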

[9] = biological target: Ubiquitin carboxyl-terminal hydrolase 1 (Homo sapiens) (UniProt O94782); assay: Inhibitors of USP1/UAF1: Pilot qHTS (AID 504865); conditions: purified USP1/UAF1, Ub-rhodamine cleavage fluorescence; series mostly up to 54.9 µM;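 note: rhodamine fluorescence freed from ubiquitin-rhodamine substrate followed over time; top concentration of the series differs between compounds; % is set by controls: 0 for no effect and ±100 for the full control effect; nearly all actives have a fitted effect of over 35% in size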
Outline: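 USP1/UAF1 complex (1nM) preincubated with compound 15 min at room temperature, then Ub-Rho substrate (150nM final) added. Fluorescence read kinetically at 480/540 nm, 6 reads every 60 seconds. Buffer: 50mM HEPES pH 7.8, 0.5mM EDTA, 0.1 mg/ml BSA, 1mM TCEP, 0.01% Tween-20.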

[10] = qHTS profiling for inhibitors of Plasmodium falciparum proliferation (AID 504749);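 note: 0% = DMSO vehicle and full inhibition = artemisinin control; nearly all actives have a fitted effect of over 60% in size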; conditions: P. falciparum in erythrocytes, SYBR Green DNA, 72 h
Outline: (§1)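 P. falciparum-infected erythrocytes (0.3% parasitemia, 2.5% hematocrit) incubated with compound 72 h at 37 C, 5% CO2. Parasite DNA detected by SYBR Green after lysis, overnight at room temperature; normalised to 0.29 uM artemisinin and DMSO.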

AS120 = assay: as above; conditions: P. falciparum in erythrocytes, SYBR Green DNA, 72 h; series mostly up to 28.7 µM
Outline: as §1

CP238 = assay: as above; conditions: P. falciparum in erythrocytes, SYBR Green DNA, 72 h; series mostly up to 12.8 µM
Outline: as §1

CP250 = assay: as above; conditions: P. falciparum in erythrocytes, SYBR Green DNA, 72 h; series mostly up to 12.8 µM
Outline: as §1

CP262 = assay: as above; conditions: P. falciparum in erythrocytes, SYBR Green DNA, 72 h; series mostly up to 12.8 µM
Outline: as §1

CP265 = assay: as above; conditions: P. falciparum in erythrocytes, SYBR Green DNA, 72 h; series mostly up to 12.8 µM
Outline: as §1

FAB9 = assay: as above; conditions: P. falciparum in erythrocytes, SYBR Green DNA, 72 h; series mostly up to 12.8 µM
Outline: as §1

JCK = assay: as above; conditions: P. falciparum in erythrocytes, SYBR Green DNA, 72 h; series mostly up to 12.8 µM
Outline: as §1

PC49 = assay: as above; conditions: P. falciparum in erythrocytes, SYBR Green DNA, 72 h; series mostly up to 12.8 µM
Outline: as §1

[11] = biological target: Glucocorticoid receptor (Homo sapiens) (UniProt P04150); assay: GR-GFP Redistribution (AID 450;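 active = compounds whose dose series gives a full or clear partial fitted curve of increased nuclear translocation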; note: potency is the fitted concentration of half-maximal effect); conditions: U2OS GR-GFP nuclear translocation, laser cytometry, 2 h
[12] = biological target: Glucocorticoid receptor (Homo sapiens) (UniProt P04150); assay: GR-EFC Redistribution (AID 451; calls by dose curve; note: potency is the fitted concentration of half-maximal effect); conditions: CHO-K1 GR-EFC translocation, beta-gal luminescence, 2 h
Outline: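 CHO-K1 cells expressing nuclear EA and GR-ED fragments of b-gal; compounds titrated up to 46 uM final, 2 h at 37 C. GR nuclear translocation read as complemented b-gal luminescence after 1 h RT detection.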

[13] = at 7.69 µM (top of the series) unless noted
[14] = measured here: cell count channel max response
[15] = measured here: lipid channel max response
[16] = at 12.8 µM (top of the series), parasite line A
[17] = at 12.8 µM (top of the series), parasite line B

Sequence of Ubiquitin carboxyl-terminal hydrolase 1 (Homo sapiens) (O94782 whole entry, looked up): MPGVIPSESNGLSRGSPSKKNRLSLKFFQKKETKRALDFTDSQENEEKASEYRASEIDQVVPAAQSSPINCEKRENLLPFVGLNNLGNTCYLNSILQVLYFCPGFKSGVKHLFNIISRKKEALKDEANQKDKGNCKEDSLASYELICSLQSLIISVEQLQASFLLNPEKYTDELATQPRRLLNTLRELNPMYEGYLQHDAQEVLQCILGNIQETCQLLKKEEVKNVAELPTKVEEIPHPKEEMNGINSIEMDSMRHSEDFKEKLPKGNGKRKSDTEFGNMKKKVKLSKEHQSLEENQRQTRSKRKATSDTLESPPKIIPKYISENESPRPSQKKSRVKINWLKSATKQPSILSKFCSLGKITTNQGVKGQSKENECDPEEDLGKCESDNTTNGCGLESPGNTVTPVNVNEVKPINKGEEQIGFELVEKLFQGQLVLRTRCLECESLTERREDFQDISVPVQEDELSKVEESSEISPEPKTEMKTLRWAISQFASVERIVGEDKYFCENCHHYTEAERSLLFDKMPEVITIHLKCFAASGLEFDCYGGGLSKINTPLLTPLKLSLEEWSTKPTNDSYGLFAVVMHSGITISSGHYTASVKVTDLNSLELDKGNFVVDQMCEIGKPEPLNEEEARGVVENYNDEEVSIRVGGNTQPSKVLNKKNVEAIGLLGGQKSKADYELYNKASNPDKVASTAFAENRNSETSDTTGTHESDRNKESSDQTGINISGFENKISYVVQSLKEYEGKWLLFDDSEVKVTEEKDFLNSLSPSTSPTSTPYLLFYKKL
Sequence of Cytochrome P450 1A2 (Homo sapiens) (P05177 whole entry, looked up): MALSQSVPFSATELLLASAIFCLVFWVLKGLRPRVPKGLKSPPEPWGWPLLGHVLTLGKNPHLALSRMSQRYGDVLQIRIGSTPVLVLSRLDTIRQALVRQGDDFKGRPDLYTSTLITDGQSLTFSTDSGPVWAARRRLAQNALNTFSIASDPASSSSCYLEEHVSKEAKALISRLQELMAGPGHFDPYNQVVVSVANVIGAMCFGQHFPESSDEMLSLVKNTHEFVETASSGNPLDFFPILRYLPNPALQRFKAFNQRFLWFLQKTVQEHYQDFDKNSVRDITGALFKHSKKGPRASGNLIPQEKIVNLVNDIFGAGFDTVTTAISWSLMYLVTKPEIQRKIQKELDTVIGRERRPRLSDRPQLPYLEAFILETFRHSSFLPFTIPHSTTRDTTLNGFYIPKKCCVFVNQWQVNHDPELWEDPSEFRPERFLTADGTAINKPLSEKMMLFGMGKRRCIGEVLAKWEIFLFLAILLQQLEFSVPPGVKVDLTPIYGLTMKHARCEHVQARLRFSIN
Sequence of 3',5'-cyclic-AMP phosphodiesterase 4B (Homo sapiens) (Q07343 whole entry, looked up): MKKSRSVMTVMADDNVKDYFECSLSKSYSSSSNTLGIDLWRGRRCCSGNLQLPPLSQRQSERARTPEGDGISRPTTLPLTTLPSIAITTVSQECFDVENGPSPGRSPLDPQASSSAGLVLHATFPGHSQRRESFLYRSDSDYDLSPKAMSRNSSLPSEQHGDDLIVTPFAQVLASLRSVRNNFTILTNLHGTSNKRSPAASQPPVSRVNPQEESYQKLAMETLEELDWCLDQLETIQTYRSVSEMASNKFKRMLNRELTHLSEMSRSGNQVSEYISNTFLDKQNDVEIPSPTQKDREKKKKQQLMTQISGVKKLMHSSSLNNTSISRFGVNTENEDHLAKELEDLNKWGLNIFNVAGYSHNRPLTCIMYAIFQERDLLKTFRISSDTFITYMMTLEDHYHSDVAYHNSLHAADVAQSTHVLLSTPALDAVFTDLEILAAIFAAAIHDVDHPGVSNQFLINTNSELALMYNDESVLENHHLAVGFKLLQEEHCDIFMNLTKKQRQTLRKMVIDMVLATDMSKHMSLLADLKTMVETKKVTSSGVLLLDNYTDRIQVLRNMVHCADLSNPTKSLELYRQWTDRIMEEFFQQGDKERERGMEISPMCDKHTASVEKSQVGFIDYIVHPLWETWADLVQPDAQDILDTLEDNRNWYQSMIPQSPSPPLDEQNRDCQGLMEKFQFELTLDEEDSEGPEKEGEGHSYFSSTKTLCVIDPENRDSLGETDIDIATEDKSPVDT
Sequence of Glucocorticoid receptor (Homo sapiens) (P04150 whole entry, looked up, the tested form may be a part): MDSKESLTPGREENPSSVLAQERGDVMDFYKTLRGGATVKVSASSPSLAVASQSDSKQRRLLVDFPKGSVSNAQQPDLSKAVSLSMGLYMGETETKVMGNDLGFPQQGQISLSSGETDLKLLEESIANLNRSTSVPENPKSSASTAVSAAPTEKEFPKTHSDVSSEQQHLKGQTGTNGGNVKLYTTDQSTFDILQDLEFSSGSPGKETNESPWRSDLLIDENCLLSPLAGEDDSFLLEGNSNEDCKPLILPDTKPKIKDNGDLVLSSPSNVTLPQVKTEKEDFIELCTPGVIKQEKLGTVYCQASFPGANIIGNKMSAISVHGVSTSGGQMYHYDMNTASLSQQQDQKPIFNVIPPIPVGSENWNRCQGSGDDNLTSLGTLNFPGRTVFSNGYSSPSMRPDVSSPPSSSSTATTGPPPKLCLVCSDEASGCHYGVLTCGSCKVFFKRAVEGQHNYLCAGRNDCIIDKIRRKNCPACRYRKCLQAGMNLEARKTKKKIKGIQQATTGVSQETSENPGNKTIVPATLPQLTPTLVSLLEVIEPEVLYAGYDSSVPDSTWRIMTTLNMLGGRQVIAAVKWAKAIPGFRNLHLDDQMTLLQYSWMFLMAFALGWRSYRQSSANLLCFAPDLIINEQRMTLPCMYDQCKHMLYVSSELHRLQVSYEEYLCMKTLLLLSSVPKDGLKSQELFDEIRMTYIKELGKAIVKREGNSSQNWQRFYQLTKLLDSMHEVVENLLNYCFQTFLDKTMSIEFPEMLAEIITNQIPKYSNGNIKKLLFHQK
Sequence of ATP-dependent 6-phosphofructokinase (Trypanosoma brucei brucei) (O15648 whole entry, looked up): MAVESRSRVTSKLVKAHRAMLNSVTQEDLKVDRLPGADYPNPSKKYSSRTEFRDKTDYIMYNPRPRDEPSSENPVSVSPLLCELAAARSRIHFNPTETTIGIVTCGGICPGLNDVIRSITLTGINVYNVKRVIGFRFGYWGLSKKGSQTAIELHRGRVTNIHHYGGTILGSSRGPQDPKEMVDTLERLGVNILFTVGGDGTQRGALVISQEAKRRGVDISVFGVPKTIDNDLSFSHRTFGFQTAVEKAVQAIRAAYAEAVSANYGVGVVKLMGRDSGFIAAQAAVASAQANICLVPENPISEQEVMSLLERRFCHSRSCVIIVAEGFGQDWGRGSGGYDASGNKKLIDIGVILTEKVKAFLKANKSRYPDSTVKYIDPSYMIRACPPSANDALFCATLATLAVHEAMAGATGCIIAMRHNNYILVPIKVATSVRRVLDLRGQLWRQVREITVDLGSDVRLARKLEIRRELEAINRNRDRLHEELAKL

CC(C)NC[C@H](O)c1cc(O)cc(O)c1
12.4%: max response [7, 15]
inactive: activity change, negative = inhibition ([1]; at 17.2 µM (top of the series)) -17.9% | activity change, negative = inhibition ([1]; at 38 µM (top of the series)) -18.1% | Potency [2] | activity change, negative = inhibition ([3]; at 17.2 µM (top of the series)) -4.38% | activity change, negative = inhibition ([3]; at 38 µM (top of the series)) 2.58% | activity, negative = inhibition [4, 13] 14.6% [at 17.2 µM] | Potency [5] | Potency [6] | activity change, negative = inhibition [7] -2.07% | outcome [8] | Potency [9] | activity, negative = inhibition ([10]; at 28.7 µM (top of the series), parasite line A) 15.2% | activity, negative = inhibition ([10]; at 28.7 µM (top of the series), parasite line B) 4.36% | Potency (AS120) | Potency (CP238) | Potency (CP250) | Potency (CP262) | Potency (CP265) | Potency (FAB9) | Potency (JCK) | Potency (PC49)
14.3%: max response [7, 14]

COc1cc(=O)n(C)c2c(OC[C@@H](O)C(C)(C)O)cccc12
-7.54%: max response [7, 14]
-18.8%: max response [7, 15]
inactive: activity change, negative = inhibition ([1]; at 17.2 µM (top of the series)) 11.5% | activity change, negative = inhibition ([1]; at 38 µM (top of the series)) 3.48% | activity change, negative = inhibition ([3]; at 17.2 µM (top of the series)) 1.64% | activity change, negative = inhibition ([3]; at 38 µM (top of the series)) 5.18% | activity, negative = inhibition ([4]; at 17.2 µM (top of the series)) -4.39% | activity, negative = inhibition ([4]; at 38 µM (top of the series)) 1.34% | Potency [11] > 46 µM and > 20.6 µM | Potency [12] > 46 µM and > 20.6 µM | Potency [5] | Potency [6] | activity change, negative = inhibition [7] -2.03% | Potency [9]
active: Potency [2] 20 µM and 12.6 µM

CCCN[C@@H](C)C(=O)Nc1c(C)csc1C(=O)OC
inactive: activity change, negative = inhibition [1, 13] 8.34% [at 17.2 µM] | activity change, negative = inhibition [3, 13] -13.1% [at 17.2 µM] | activity, negative = inhibition [4, 13] -0.411% [at 17.2 µM] | Potency [11] > 20.6 µM | Potency [12] > 20.6 µM | Potency [5] | Potency [6] | activity change, negative = inhibition [7] -2.12% | outcome [8] | activity, negative = inhibition [10, 16] 6.61% | activity, negative = inhibition [10, 17] 16.5% | Potency (AS120) | Potency (CP238) | Potency (CP250) | Potency (CP262) | Potency (CP265) | Potency (FAB9) | Potency (JCK) | Potency (PC49)
-14.2%: max response [7, 15]
active: Potency [2] 12.6 µM
-6.57%: max response [7, 14]

NC(N)=NC[C@@H]1COC2(CCCCC2)O1
-12.6%: max response [7, 15]
inactive: activity change, negative = inhibition [1, 13] 13.7% [at 17.2 µM] | Potency [2] | activity change, negative = inhibition [3, 13] 18.5% [at 17.2 µM] | activity, negative = inhibition [4, 13] 6.54% [at 17.2 µM] | Potency [11] > 20.6 µM | Potency [12] > 20.6 µM | Potency [5] | Potency [6] | activity change, negative = inhibition [7] -0.418% | outcome [8] | Potency [9] | activity, negative = inhibition [10, 16] -12.1% | activity, negative = inhibition [10, 17] -13% | Potency (AS120) | Potency (CP238) | Potency (CP250) | Potency (CP262) | Potency (CP265) | Potency (FAB9) | Potency (JCK) | Potency (PC49)
-12.5%: max response [7, 14]

COc1ccccc1OC[C@H](O)COC(N)=O
2.55%: max response [7, 15]
-1.12%: max response [7, 14]
inactive: activity change, negative = inhibition [1, 13] -6.22% [at 17.2 µM] | activity change, negative = inhibition [3, 13] -5.33% [at 17.2 µM] | activity, negative = inhibition [4, 13] 10.4% [at 17.2 µM] | Potency [11] > 20.6 µM | Potency [12] > 20.6 µM | Potency [5] | Potency [6] | activity change, negative = inhibition [7] 1.49% | outcome [8] | Potency [9] | activity, negative = inhibition [10, 16] 3.95% | activity, negative = inhibition [10, 17] 18.1% | Potency (AS120) | Potency (CP238) | Potency (CP250) | Potency (CP262) | Potency (CP265) | Potency (FAB9) | Potency (JCK) | Potency (PC49)
active: Potency [2] 10 µM

CN(C)CC[C@@H](c1ccccc1)c1ccccn1
2.03%: max response [7, 15]
1.01%: max response [7, 14]
inactive: activity change, negative = inhibition ([1]; at 17.2 µM (top of the series)) 4.02% | activity change, negative = inhibition ([1]; at 38 µM (top of the series)) 8.55% | Potency [2] | activity, negative = inhibition ([4]; at 17.2 µM (top of the series)) 8.97% | activity, negative = inhibition ([4]; at 38 µM (top of the series)) 22.6% | Potency [11] > 46 µM and > 20.6 µM | Potency [12] > 46 µM and > 20.6 µM | Potency [5] | Potency [6] | activity change, negative = inhibition [7] 1.47% | Potency [9]

O=C(O)/C=C\c1ccc(Cn2ccnc2)cc1
-6.14%: max response [7, 14]
-3.7%: max response [7, 15]
inactive: activity change, negative = inhibition [1, 13] -4.02% [at 17.2 µM] | activity change, negative = inhibition [3, 13] -0.213% [at 17.2 µM] | activity, negative = inhibition [4, 13] 6.45% [at 17.2 µM] | Potency [11] > 20.6 µM | Potency [12] > 20.6 µM | Potency [5] | Potency [6] | activity change, negative = inhibition [7] 0.716% | outcome [8] | Potency [9] | activity, negative = inhibition [10, 16] 2.69% | activity, negative = inhibition [10, 17] -5.94% | Potency (AS120) | Potency (CP238) | Potency (CP250) | Potency (CP262) | Potency (CP265) | Potency (FAB9) | Potency (JCK) | Potency (PC49)
active: Potency [2] 12.6 µM

Reference: PubChem BioAssay (NCATS)
